Hits are enriched below; roughly 20% of the tested compounds scored in any of these assays.
HCMV antiviral – qHTS Assay for inhibitors of the human cytomegalovirus (HCMV). HFF cells, HCMV-luciferase reporter, 72 h; active compounds read low. activity change, negative = inhibition, % at 57.5 µM. 4.5% of 410,000 active. AID 1259415, 2018; in the data active = activity change below about -60%; inconclusive = no clear call, values can overlap the other calls; inactive = above about -39%; also: % is scaled to controls: 0 for no effect and ±100 for the full control effect
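After 16 h attachment at 37C, HFF cells received test compound and HCMV-luciferase (1 PFU/cell); reporter luminescence read 72 h later, data normalized against buffer-only and known inhibitor Salinomycin.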
Shiga toxin inh – A qHTS for Small Molecule Inhibitors of Shiga Toxin; 9.2% of 290,000 active; inhibition, % at 38.7 µM; Vero cells, Shiga toxin protein synthesis inhibition reporter; in the data active = inhibition mostly above about 28%, no sharp cut-off; inactive = mostly below about 43%; also: 0% is about no effect
Pf growth 96h – Primary qHTS for delayed death inhibitors of the malarial parasite plastid, 96 hour incubation; 6.9% of 320,000 active; Potency, µM (highest dose often 28.7 µM), for the others: top-dose activity change, negative = inhibition, hits mostly inhibitors; P. falciparum luciferase reporter growth, 96 h; also: potency is read from the fitted curve at half-maximal effect; % is scaled to controls: 0 for no effect and ±100 for the full control effect
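Readout is luminescence from an integrated firefly luciferase in P. falciparum. Red cells, 2% hematocrit and 0.05% parasitemia final, were cultured with compound through two parasite generations (96 hours) at 37 C, 5% CO2.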
Pf growth 48h – Primary qHTS for delayed death inhibitors of the malarial parasite plastid, 48 hour incubation | P. falciparum luciferase growth in erythrocytes, 48 h | Potency, µM (series often up to 28.7 µM), for inactives: top-dose activity change, negative = inhibition, most hits filed as inhibitors | 5.9% of 310,000 active | AID 504832, 2011; also: potency is read from the fitted curve at half-maximal effect; % is scaled to controls: 0 for no effect and ±100 for the full control effect
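Parasite viability was followed by luminescence of a genomically integrated firefly luciferase. Cultures held 0.1% parasitemia at 2% hematocrit (final), incubated under 5% CO2 at 37 C.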
Cycloheximide cs – Cycloheximide Counterscreen for Small Molecule Inhibitors of Shiga Toxin. 12% of 300,000 active. max response, %. cell reporter, cycloheximide protein synthesis inhibition counterscreen; in the data active = max response mostly above about 13%, no sharp cut-off; inactive = mostly below about 14%; also: read at 38.3 µM for the half of the compounds with a filed dose; 0% is about no effect
Starred values were filed as active, the others as inactive; ? = inconclusive; / = not tested or not shown; + = active, no number; ! = repeats disagree. Unless noted, calls follow the shape of the dose curve; as a rule, active = well fitted inhibition curve with a large enough effect; inconclusive = small, poorly fitted or top-dose-only effect, or another doubt; inactive = no such curve, though single readings can be large or run the other way.

SMILES	HCMV antiviral	Shiga toxin inh	Pf growth 96h	Pf growth 48h	Cycloheximide cs
CN/N=C(\Cc1nc2ccccc2[nH]1)c1ccc([N+](=O)[O-])cc1	107	57*	?	?	32*
COc1ccc(-c2nc(CCl)cs2)cc1OC	35	45*	?	11%	29*
O=C(CCC(=O)c1cccs1)Nc1ccccc1F	-21	37	-6%	61%	16*
Cc1cccc2c1-c1sc(C(=O)Nc3nccs3)cc1CO2	?	118*	8.3µM*	/	66*
COc1ccc(C)cc1NC(=O)NCc1ccc2c(c1)CCN2C(=O)c1ccccc1	-92*	/	/	/	/
CCCOc1ncnc2c1[nH]c1ccc(C)cc12	/	108*	349%	16%	45*
COc1ccc(C(=O)NC(=S)N(C)C2CCCCC2)cc1Br	?	-8	3.7µM*	?	-1
COc1ccc(-c2nc(CSCC(=O)N3CCN(c4cccc(C)c4)C(C)C3)c(C)o2)cc1OC (stereo not given)	-18	-5	?	?	8
CC1(C)CC(=O)C(N=Nc2ccc3ncsc3c2)=C(O)C1	-3	49*	53%	96%	29*
COc1ccc(-c2nnc(N(C)C(=O)C3CCCO3)s2)cc1 (stereo not given)	107	+	-7%	125%	26*
CCCC(c1nnnn1C1CCCCC1)N1CCN(C(=O)c2ccco2)CC1 (stereo not given)	26	-1	11%	3.7µM*	-10
COc1ccc(N2CCN(C(=O)CSc3ccc([N+](=O)[O-])cc3)CC2)cc1	-65*	-14	-5%	-10%	-6
c1ccc(C2=Nn3c(nnc3-c3cccs3)SC2)cc1	69	14	3%	-12%	-4
CC1(C)CC(=O)C2=C(C1)Nc1ncnn1C2c1cccs1 (stereo not given)	9	-11	-5%	-4%	2
CN(C)C(CNC(=O)CSc1nc2sc3c(c2c(=O)n1C)CCC3)c1ccccc1 (stereo not given)	6	/	?	?	/
Brc1ccc(CSc2ncn[nH]2)cc1	-11	-5	-7%	/	-2
COc1cc(F)ccc1Oc1cccc2c1S(=O)(=O)N([C@H](C)c1ccccc1)C[C@@H](COCc1ccccc1)O2	-23	/	/	/	/
COC(=O)c1ccc(OCC2c3cc(OC)c(OC)cc3CCN2C(=O)c2ccccc2C)cc1 (stereo not given)	13	/	/	/	/
Cc1cccc(NC(=O)C2CCC(CNS(=O)(=O)c3ccc(Br)s3)CC2)c1 (stereo not given)	-3	/	/	/	/
O=C(Nc1cccc(S(=O)(=O)N2CCOCC2)c1)[C@@H]1CCCN1S(=O)(=O)c1ccc(Cl)cc1	-12	-10	1.9µM*	?	1
COc1cccc(/C=N/NC(=O)C(=O)N2CCCC2)c1OC	-11	-15	18%	9%	1
Cc1cccc(Cc2ccc(Cl)nn2)c1	?	2	15%	16%	-1
Cc1c(/C=N/NC(=O)CNc2ccccc2)c2ccccn2c1C(=O)c1ccccc1	-20	-9	2.9µM*	2.1µM*	1
Cc1ccc(NC(=O)Cc2noc3ccccc23)c(C)c1	-32	32*	65%	25%	12
COc1ccc(-n2ncc3c2ncn2nc(-c4ccc(OC)c(OC)c4)nc32)cc1	-23	/	/	/	/
SMILES	HCMV antiviral	Shiga toxin inh	Pf growth 96h	Pf growth 48h	Cycloheximide cs
Cc1ccc(C)c(Nc2nnc(-c3ccc(C)c(S(=O)(=O)N4CCN(C)CC4)c3)c3ccccc23)c1	-6	/	/	/	/
C=C(C)C1CC=C(C)/C(=N/NC(=O)COc2ccc(Cl)cc2)C1 (stereo not given)	16	-11	-14%	3%	-5
CCOc1ccc(-n2nc3cc(C)c(NC(=O)c4cc(OCC)c(OCC)c(OCC)c4)cc3n2)cc1	16	/	/	/	/
CCNc1ccc(C(=O)O)cc1N	-39	61*	90%	11%	32*
Cc1cc(N2CCN(C)CC2)nc2ccc(NC(=O)Nc3ccccc3Br)cc12	-95*	/	/	/	/
CN(CC(=O)Nc1cccc(F)c1)C(=O)C1CC(=O)N(Cc2ccco2)C1 (stereo not given)	-17	/	?	-27%	/
CCOCCCn1cc(C(=O)c2cc(Br)ccc2O)cc(C#N)c1=O	12	12	?	5.2µM*	-1
Cc1c(C)c2c(OCC(=O)N3CCC(O)CC3)cc3c(c2oc1=O)CCC(C)(C)O3	-21	15	7.4µM*	13µM*	-1
Cc1cc2cc(C#N)c(NCCNC(=S)NCCCN3CCOCC3)nc2cc1C	-28	-5	223%	13µM*	-3

Source: PubChem BioAssay (National Center for Advancing Translational Sciences (NCATS))
